# Screening results deposited in PubChem BioAssay by National Center for Advancing Translational Sciences (NCATS).
# ERG-DNA inh – blocks human ERG Ets domain binding to DNA | P11308 | fluorescence polarization, His-ERG Ets domain / labelled DNA | Potency, µM (doses to about 76.9 µM), most hits filed as inhibitors | actives 0.028% (n = 370,000) | AID 624246; active = well fitted inhibition curve with a large enough effect in the polarisation, with a control signal flat; inconclusive = small, poorly fitted or top-dose-only effect, or effect the other way, or a change in a side signal; inactive = no such curve, though single readings can be large or run the other way; the % refers to the polarisation;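 note: polarization taken with two DNA probes labelled with fluorescein and Texas red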
#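 His-tagged ERG Ets domain (1 uM in the protein solution; 300mM KCl, 50mM Tris-HCl, 1mM EDTA, 1mM DTT, pH 7.5) received compound, then a probe mix of 5 nM fluorescein-DNA and 100nM Texas-615-DNA. Fluorescence polarization was read for both dyes.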
# BRCA1 expr up – increases BRCA1 expression. AID 624202. MCF7-BRCA1-FFLuc reporter, luminescence, 48 h; response scale: scaled: vehicle 0%, 10 µM genistein 100%. Potency, µM (top dose mostly 46.1 µM), actives largely listed as activators. actives 1.1% (n = 380,000); note: nearly all actives have a fitted effect of over 80% in size
#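 Quantitative HTS in MCF7 cells stably reporting BRCA1 expression via firefly luciferase. Compound treatment lasts 48 h at 37 °C in phenol-red free MEM. Activation is expressed relative to genistein at 10 microM and DMSO.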
# Mito fusion act – blocks mitochondrial division or promotes mitochondrial fusion; S. cerevisiae fusion-defective mutant growth rescue, CellTiterGlo 48 h; Potency, µM (titrated, usually from 46.1 µM), usual class: activators; actives 0.23% (n = 320,000); note: nearly all actives have a fitted effect of over 45% in size
#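 Growth-rescue viability read-out: after 48 h at the non-permissive 37C in glycerol/ethanol YPEG, yeast mitochondrial fusion mutants are measured by CellTiterGlo luminescence; compounds (23 nl pinned per well) restoring growth score as division inhibitors or fusion activators.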
# B2AR arrestin – recruits beta-arrestin to the human beta2-adrenergic receptor; P07550; beta-arrestin recruitment to beta2AR, cell-based reporter; Potency, µM (doses to about 46.1 µM), most hits filed as activators; actives 0.02% (n = 330,000); AID 492947; note: nearly all actives have a fitted effect of over 65% in size
# Target sequence (P07550 whole entry, looked up): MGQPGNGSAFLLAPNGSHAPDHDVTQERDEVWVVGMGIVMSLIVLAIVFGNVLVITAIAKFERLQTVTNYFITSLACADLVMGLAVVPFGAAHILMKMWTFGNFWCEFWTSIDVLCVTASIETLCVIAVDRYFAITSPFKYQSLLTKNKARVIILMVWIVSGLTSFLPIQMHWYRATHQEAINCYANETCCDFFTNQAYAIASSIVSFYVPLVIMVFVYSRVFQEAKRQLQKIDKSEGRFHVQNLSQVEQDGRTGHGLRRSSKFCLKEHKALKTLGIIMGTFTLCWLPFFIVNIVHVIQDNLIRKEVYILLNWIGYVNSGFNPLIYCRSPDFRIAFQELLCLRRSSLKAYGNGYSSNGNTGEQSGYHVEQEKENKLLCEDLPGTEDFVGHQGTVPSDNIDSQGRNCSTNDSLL
# Numbers stand for hits; i = inactive; ? = inconclusive; nt = no result shown; ! = not confirmed by another sample. Sampled rows, rich in hits. Any-hit rate of the full collection: about 1.2%. Unless noted, calls come from the whole dose curve; as a rule, active = well fitted curve in the direction sought with a large enough effect; inconclusive = small, poorly fitted or top-dose-only effect, or another doubt; inactive = no such curve, though single readings can be large; an effect the other way counts as inactive or inconclusive.
SMILES,ERG-DNA inh,BRCA1 expr up,Mito fusion act,B2AR arrestin
CCN1C(=O)C(=CC=CN(C)c2ccccc2)SC1=S,nt,2.5µM,nt,nt
COc1ccc(NC(=O)CN2CCC(C)CC2)c([N+](=O)[O-])c1,nt,i,i,i
N/C(=N\OC(=O)c1ccc2c(c1)OCO2)c1cccnc1,i,10µM,i,i
CC(C)(C)OC(=O)N/N=C\C=C\c1ccc2c(c1)OCO2,i,7.9µM,i,i
CCOC(=O)c1sc(-c2ccc(OC)cc2)cc1N,i,?,i,i
O=C(COC(=O)c1cccc([N+](=O)[O-])c1)c1ccc(OCc2ccccc2)cc1,i,5µM,i,i
CC1CCCCN1C(=O)COC(=O)Cc1c[nH]c2ccccc12 (stereo not drawn),i,i,nt,i
Cc1cc(C(=O)N/N=C/C=C/c2ccccc2)n[nH]1,i,i,i,i
CCOC(=O)c1c(-c2ccccc2)csc1NC(=O)CCN1CCOCC1,i,i,11.2µM,i
C(=N\n1cnnc1)/c1ccc(OCc2ccccc2)cc1,i,13µM,i,i
CC(C(O)c1ccc(O)cc1)N1CCC(Cc2ccccc2)CC1 (stereo not drawn),i,i,16µM!,i
COc1cc(S(=O)(=O)N2CCN(Cc3ccc4c(c3)OCO4)CC2)c(C)cc1C,i,i,14µM,i
Cc1ccccc1Cn1nnc(C(=O)Nc2ccc3c(c2)OCCO3)c1N,i,3.5µM,i,i
COc1ccc(-c2cn(CC3CCCCC3)nn2)cc1,i,?,i,i
O=C(Oc1ccc(-c2cnc3ccccc3n2)cc1)c1ccc(Cl)c([N+](=O)[O-])c1,i,?,i,i
CC(=C/c1ccccc1)/C=C1/SC(N2CCOCC2)=NC1=O,i,11µM,i,i
CCOC(=O)c1sc(-c2ccccc2)cc1N,i,12.6µM,i,i
Cc1ccc(NC(=O)N2CCCCCC2)cc1,i,7.9µM,i,i
COc1cccc(NC(=O)Nc2ccc(Br)cn2)c1,i,11µM,i,i
Cn1cccc1C(=O)C(=O)Nc1cc(Cl)cc(Cl)c1,i,i,i,i
N=C1S/C(=C\c2cn[nH]c2-c2ccc(F)cc2)C(=O)N1c1ccccc1F,i,7.1µM,i,i
CCN(CC)C(=O)Cn1c(=O)cc(C)c2c(C)nn(-c3cccc(Cl)c3C)c21,i,i,nt,nt
Cc1ccc(NC(=O)c2ccc3c(c2)NC(=O)CS3)nc1,i,7.9µM,i,i
O=C(Oc1ccc(-c2cnc3ccccc3n2)cc1)c1cccc([N+](=O)[O-])c1,i,3.2µM,i,i
CCOC(=O)c1ccccc1NC(=O)NCc1cccn1Cc1ccc(F)cc1,i,nt,nt,nt
SMILES,ERG-DNA inh,BRCA1 expr up,Mito fusion act,B2AR arrestin
Cc1ccc(N2Cc3ccccc3C2=S)cc1,i,3.98µM,i,i
CCn1cnc2cc(NCc3ccc(C)cc3)ccc21,nt,3.5µM,i,i
Cn1cccc1-c1cc(C(=O)N/N=C/c2ccccc2Cl)[nH]n1,i,8.9µM,i,i
COc1ccccc1NC(=O)CSCc1cc(=O)c2c(C)cc(C)cc2[nH]1,i,nt,nt,nt
NC(=O)C1CCN(c2nc(-c3cccs3)cs2)CC1,nt,1.3µM,i,i
CCOC(=O)c1cccc(NS(=O)(=O)c2cc3c(cc2C)NC(=O)CO3)c1,i,nt,nt,nt
C=Cc1ccc(CSc2nc(-c3ccc(C)cc3)nc3c2Cc2c(CO)cnc(C)c2O3)cc1,i,nt,nt,nt
c1coc(CNc2ncnc3c2nc2n3CCCC2)c1,nt,i,nt,nt
Cn1nnnc1SCc1csc(Nc2ccccc2)n1,i,13µM,i,i
CCOC(=O)c1cnc(SCC(=O)c2ccc(C)cc2)nc1N,i,i,i,i
COc1ccccc1Nc1nc2ccccc2n1C,i,4.47µM,i,i
O=C(c1ccco1)N1CCN(/C=C2\Nc3ccccc3C(=O)N2c2ccc(F)cc2)CC1,nt,i,nt,nt
CCOC(=O)c1[nH]c2ccc(OC)cc2c1C,i,i,i,i
CCc1ccc2c(c1)c(=O)c(C(=O)c1ccccc1)cn2CC(=O)Nc1ccc(C)c(Cl)c1,i,i,nt,nt
Cc1ccc(/C=N/NC(=O)c2cccs2)s1,i,11µM,i,i
Cc1ccccc1C(=O)Nc1cccc(NC(=O)c2ccc(C(C)(C)C)cc2)c1,i,nt,nt,nt
O=C(NCCc1ccccc1)c1cnc2n(c1=O)CCS2,i,7.1µM,i,i
C=CCn1c(SCC(=O)NCCCC)nc2scc(-c3ccco3)c2c1=O,i,i,i,i
CCN(CCn1cccn1)C(=O)CCc1nnc(CCCc2ccccc2)o1,i,13µM,i,i
COC(=O)c1ccccc1NC(=O)c1sc(Cl)nc1C,i,i,i,i
Cc1ccc(Nc2cc(C)nc(-c3ccccc3O)n2)cc1,i,i,i,i
COc1ccc2c(c1)c(=O)c(C(=O)c1ccc(F)cc1)cn2CC(=O)Nc1ccc2c(c1)OCCO2,i,i,nt,nt
Cc1cc(SCC(=O)c2ccccc2)nc(C)n1,i,10µM,i,i
O=C(CSc1nc2ccccc2s1)Nc1ccc(N2CCOCC2)c(Cl)c1,i,i,i,i
Cn1nnc2cc(C(=O)Nc3ccc(Cl)cc3)ccc21,i,i,i,i
SMILES,ERG-DNA inh,BRCA1 expr up,Mito fusion act,B2AR arrestin
COC(=O)N1N=C(c2ccccc2)CC1(O)C(F)(F)F (stereo not drawn),nt,11.2µM,i,i
COC(=O)[C@@H]1CCCN1C(=O)CCc1nnc(CCc2c[nH]c3ccccc23)o1,i,i,i,i
O=C(c1ccc(CSc2nc3ccncc3n2Cc2cccc(F)c2)cc1)N1CCCCC1,i,nt,nt,nt
CC(C)(Oc1ccc(Cl)cc1)C(=O)N1CCN(c2ccccn2)CC1,i,i,14.1µM,i
COc1ccc2[nH]c(C(=O)Nc3ccc(C)c(F)c3)cc2c1,i,3.5µM,i,i
CCN(Cc1cnn(C)c1)C(=O)c1cc(COc2cc(C)c(Cl)c(C)c2)on1,i,i,i,i
Clc1ccc(CN2CCC(CNc3ncnc4onc(-c5ccc(Cl)cc5)c34)CC2)cc1,i,i,nt,nt
Cc1c(Cl)cccc1-n1c(SCC(=O)NCc2ccccc2)nc2n[nH]c(C)c2c1=N,i,nt,nt,nt
O=C(Cn1cnc2c(oc3ccccc32)c1=O)c1ccccc1,i,7.1µM,i,i
Cc1nc(-c2ccc(C)c(N3CCN(C(=O)Nc4ccc(Br)cc4)CC3)c2)no1,i,i,nt,nt
Cc1nc2ccc(S(=O)(=O)CCC(=O)Nc3ccc(C)c(C)c3)cc2s1,i,nt,nt,nt
COc1ccc(C2c3c(n(C)c4ccccc34)C(=O)N2CC(=O)Nc2ccccc2Cl)cc1 (stereo not drawn),i,nt,nt,nt
CS(=O)(=O)N1CCc2cc(C(=O)Nc3cccc(F)c3)ccc21,i,11µM,nt,nt
COc1cccc(CN(Cc2ccco2)c2cnc(S(C)(=O)=O)nc2C(=O)Nc2cccc(Cl)c2C)c1,i,nt,nt,nt
CC(=O)c1ccc(NC(=O)c2cccc(NC(=O)c3ccccc3)c2)cc1,i,i,i,i
CCOC(=O)c1cc(-c2ccccc2)n(CCC(=O)Nc2nc3c(C)cccc3s2)c1C,i,nt,nt,nt
N/C(Cc1ccc(Cl)cc1)=N\OC(=O)c1ccccc1,i,i,i,i
COc1ccccc1/C=C/C=N/n1c(-c2ccccn2)n[nH]c1=S,i,11.2µM,i,i
